# Test results as given in PubChem BioAssay (NCI).
# The panel holds about 83,000 compounds, 20% with a hit somewhere; the sample as a whole holds those more often.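 How to read the values: 0–100, growth inhibition (40 = 60% inhibited); 0, no net growth; -100 to 0, cell death (-40 = 40% of starting cells died; -100 = all dead).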 A number with no mark means an inactive call. The source made the active and inactive calls. Rule for the calls: active = growth percent below 10; inactive = the rest.
# Columns and labels:
# Experiment in all cases: NCI-60 one-dose screen, 48 h (100 = growth as untreated, 0 = no growth, -100 = all killed)
# Settings in all cases: 10 µM unless noted
# NCI-H23 lung = test system: NCI-H23 lung
# NCI-H226 lung = test system: NCI-H226 lung
# NCI-H322M lung = test system: NCI-H322M lung
# HOP-62 NSCLC = test system: HOP-62 NSCLC
# NCI-H460 lung = test system: NCI-H460 lung
# NCI-H522 lung = test system: NCI-H522 lung
# A549/ATCC NSCLC = test system: A549/ATCC NSCLC
# 786-0 renal = test system: 786-0 renal
# COLO 205 colon = test system: COLO 205 colon
# DU-145 prostate = test system: DU-145 prostate
# K-562 leukemia = test system: K-562 leukemia
# MALME-3M melanoma = test system: MALME-3M melanoma
# MDA-MB-231 breast = test system: MDA-MB-231 breast
# RXF 393 renal = test system: RXF 393 renal
# SF-268 CNS = test system: SF-268 CNS
# SF-295 CNS = test system: SF-295 CNS
# SF-539 CNS = test system: SF-539 CNS
# UACC-257 melanoma = test system: UACC-257 melanoma
# M14 melanoma = test system: M14 melanoma
Structure (SMILES),growth (NCI-H23 lung),growth (NCI-H226 lung),growth (NCI-H322M lung),growth (HOP-62 NSCLC),growth (NCI-H460 lung),growth (NCI-H522 lung),growth (A549/ATCC NSCLC),growth (786-0 renal),growth (COLO 205 colon),growth (DU-145 prostate),growth (K-562 leukemia),growth (MALME-3M melanoma),growth (MDA-MB-231 breast),growth (RXF 393 renal),growth (SF-268 CNS),growth (SF-295 CNS),growth (SF-539 CNS),growth (UACC-257 melanoma),growth (M14 melanoma)
Cc1cc2ncc(-c3cc4ccccc4c(N4CCN(C)CC4)n3)nc2cc1C,70.7%,91.9%,47.7%,82.9%,-77.9% (active),75.5%,54%,61.3%,-57.9% (active),33.6%,-50.7% (active),-69.1% (active),18.6%,-71.8% (active),62.7%,10.2%,-2.53% (active),99.1%,-85.7% (active)
CCOc1ccc(C(=O)Nc2ncc(Cc3ccc(F)cc3)s2)cc1,28.4%,40.1%,55.3%,33.7%,7.15% (active),10.8%,33.6%,39.3%,-21.9% (active),28.8%,9.95% (active),63.6%,36%,1.11% (active),53.6%,4.39% (active),1.96% (active),77.7%,15.4%
CCNC(=O)N1CCc2cc(OC)c(OCCc3ccc(OC)c(N)c3)cc2C1c1ccc(C)cc1C (configuration not stated),20%,42.9%,40.7%,26.9%,2.6% (active),-30.2% (active),9.14% (active),13.3%,13.3%,16.4%,15.1%,62.6%,15%,7.54% (active),26.1%,16.1%,13.6%,49.1%,16.5%
COc1cc(OC)c(S(N)(=O)=O)cc1C(=O)/C=C/c1ccc(C)cc1,8.61% (active),-2.47% (active),34.6%,11.9%,-3.51% (active),11%,22.5%,19.9%,17%,1.29% (active),7.24% (active),72.9%,14.2%,-28.2% (active),31.6%,23.6%,1.82% (active),81%,41.5%
O=C(Nc1ccc(Br)cc1)Nc1nc2ccc([N+](=O)[O-])cc2s1,-21.9% (active),-3.17% (active),8.37% (active),0.86% (active),-3.34% (active),3.86% (active),5.83% (active),11.2%,-37% (active),18.8%,2.8% (active),-14.1% (active),-5.42% (active),-27.8% (active),12.2%,-40.1% (active),0.554% (active),-16.8% (active),2.06% (active)
CN1CCN(Cc2ccc(NC(=O)c3cncc(C#Cc4cnc5ccc(NCCCO)nn45)c3)cc2C(F)(F)F)CC1,-52% (active),-10.1% (active),3.42% (active),-36.8% (active),-85.6% (active),-77.2% (active),5.6% (active),-58.9% (active),-78% (active),-16.5% (active),0.484% (active),-56.1% (active),12.2%,-89% (active),-44.4% (active),-12.1% (active),-78.1% (active),-43.8% (active),-91% (active)
CN1c2ccccc2Sc2cc(C=C(C#N)C#N)ccc21,89.3%,-31.4% (active),97.3%,90.4%,97.9%,91.8%,98%,105%,108%,110%,101%,98.3%,92.3%,92.1%,105%,103%,101%,97.5%,96%
CCOC(=O)c1c(Nc2ccccc2)nn2c(-c3ccc(Cl)cc3)ccnc12,73.4%,58.6%,86.5%,56.7%,44.1%,79.7%,70.4%,64.7%,82.1%,79.5%,81.1%,84%,75.4%,-10.6% (active),77%,77.5%,71.7%,104%,96.5%
